The structures appear in SMILES notation. Values joined by “and” are separate entries in the source; they are usually repeats but may differ in a detail not shown here. Identical values can stand only once. About 2,600 (0.6%) of roughly 430,000 compounds were called active. The sample holds actives, similar compounds and a random draw of the others, so the mix is not that of the screen. Cut-off read from the data, not from the text of the source: active = inhibition mostly above about 37% (no sharp cut-off); inactive = mostly below about 20%.

This assay has as its system PriA–SSB C-terminal tail interaction (Klebsiella pneumoniae). The assay can be described thus: blocks PriA binding to SSB C-terminal tail, primary screen, biochemical, AlphaScreen (AID 1272365).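 Note: plate controls were negative control peptide for no effect and reference peptide for full effect.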 As to conditions: AlphaScreen SSBct-PriA binding, biotinylated peptide; at 33 µM, stronger effect = higher value.
In the case of `Cc1c(CCOC(=O)CC23CC4CC(CC(C)(C4)C2)C3)sc[n+]1Cc1ccc([N+](=O)[O-])cc1`, the inhibition was 6.21% (inactive). The value for `Cn1cc(C(=O)NCC2(c3ccsc3)CCCC2)nn1` was -24% (inactive); that for `CCCN1CCCc2cc(CCNS(=O)(=O)Cc3cccc(C)c3)ccc21` was 73% (active).

For `CSCC(C)(O)CNS(=O)(=O)c1cccc2ccccc12` (stereo not drawn), the inhibition is -6% (inactive). As to `COc1ccc(C(=O)CSc2nccn(-c3ccc(C)cc3)c2=O)cc1`, the inhibition was 8% (inactive). `COC(=O)Nc1nc(CC(=O)Nc2ccccc2OC)cs1`: the inhibition is -13% (inactive). Take `CC(=NNC(=O)c1c(Cl)c(C)nn1C)c1cccc(NC(=O)C2CCCC2)c1`: the inhibition is 2.34% (inactive). Regarding `COc1ccccc1CNC(=O)CSc1nc2c(-c3ccccc3)c[nH]c2c(=O)n1C1CC1`, the inhibition is -8% (inactive).

In the case of `CCCn1c(=N)n(CC(=O)c2ccc(Cl)c(Cl)c2)c2ccccc21`, the inhibition is -3.72% (inactive).

For `Cc1ccc(Cl)cc1-n1ccn(CC#N)c(=O)c1=O`, the inhibition was -5% (inactive). Consider `CC(C)(C)NC(=O)COC(=O)c1cc(Cl)ccc1[N+](=O)[O-]`, for which the inhibition is 6.97% (inactive). In the case of `O=C(c1ccc(Br)o1)N1CCC(CSc2ccccn2)CC1`, the inhibition is 7% (inactive).

For `Cc1ccccc1-n1c(O)c(C=CC=Nc2ccccc2)c(=O)[nH]c1=O`, the inhibition was 4.92% (inactive). For `S=c1[nH]nc(COc2ccccc2)o1`, the inhibition was -8% (inactive). In the case of `CCCN1C(=O)C(C)(C)COc2ccc(N)cc21` it was 32% (inactive). In the case of `Cc1c(N)nc(-c2ccccn2)nc1Cl` it was 47.3% (inactive). In the case of `O=C(ON=Cc1ccc(N2CCCCC2)c([N+](=O)[O-])c1)c1c(F)cccc1F` it was 41.1% (active); in that of `Cc1c(C(=O)NC(=S)NCc2cccnc2)oc2ccccc12`, -8.37% (inactive). With `COc1ccc(-c2noc(CN3N=NC4C(=O)N(c5ccc(C)c(F)c5)C(=O)C43)n2)c(OC)c1` (stereo not drawn), the inhibition is 6% (inactive).

Regarding `COc1ccc(CCC(=O)NCCCn2nc(-c3ccccc3)ccc2=O)cc1`, the inhibition is 2% (inactive). `Cc1cc(C)c(S(=O)(=O)Nc2ccc3c(c2)CCCN3C(=O)c2ccco2)c(C)c1`: the inhibition is 0% (inactive). In the case of `CC(OC(=O)CN1C(=O)COc2ccccc21)C(=O)NCc1ccc(F)cc1` (stereo not drawn) it was 4.53% (inactive). In the case of `COc1ncc(NC(=O)c2snnc2C)cn1` it was 1% (inactive); in that of `O=C(Oc1ccc(C(=S)N2CCOCC2)cc1)c1ccc(F)cc1`, -4.78% (inactive); in that of `O=C(Cn1nc(-n2ccc3ccccc32)ccc1=O)Nc1c[nH]c(=O)[nH]c1=O`, -41% (inactive). The value for `O[C@H](COc1cccc(Oc2ccccc2)c1)CN1CCN(c2ccccc2)CC1` was 31% (active); that for `c1ccc(CN2CCC(N=C3NN=C(c4ccc5c(c4)OCCO5)CS3)CC2)cc1` was 49.7% (active).

As to `CC(C)CCN1C(=O)C(C)(C)COc2cc(NC(=O)CN3C(=O)c4ccccc4C3=O)ccc21`, the inhibition was -6% (inactive). In the case of `O=C(CSc1ncc(-c2ccccc2)n1-c1ccc(F)cc1)N1CCCC1` it was 43% (active).

Take `O=C1CCCC(=O)N1CCS(=O)(=O)N1CCC(c2nnc(-c3ccco3)s2)CC1`: the inhibition is -4% (inactive). In the case of `COc1ccc(-c2nnc(SC(=O)N3c4ccccc4Sc4ccccc43)o2)cc1` it was 42.2% (active); in that of `O=C(NCCCc1ccccc1)C(=O)NCC1OCCN1S(=O)(=O)c1ccccc1` (stereo not drawn), -3.21% (inactive).

In the case of `O=C(c1ccc([N+](=O)[O-])o1)N1CCN(c2ncnc3c2nnn3-c2cccc(F)c2)CC1`, the inhibition is -10% (inactive). In the case of `COCCN1CCCc2ccc(NC(=O)c3ccc(OC)cc3)cc21` it was 45% (inactive); in that of `O=C(COc1ccc(F)cc1)Nc1ccc2c(c1)N(C(=O)c1ccco1)CC2`, 0% (inactive).

As to `Cc1ccc(C)c(CSc2nnc3n(C)c(=O)c4ccc(C(=O)NC5CCCC5)cc4n23)c1`, the inhibition was 0% (inactive). The value for `Cc1cc(C(=O)NCC2CCCN2c2ccccc2)no1` (stereo not drawn) was 0% (inactive); that for `COCCNC(=O)NC[C@H]1CCCN1c1ccccc1` was 6% (inactive); that for `Cc1ccc(S(=O)(=O)c2c(N)n(N=Cc3ccco3)c3nc4ccccc4nc23)cc1` was 11% (inactive). Take `COc1ccccc1CCNC(=O)CSc1nnc2ccc(-c3cccnc3)nn12`: the inhibition is -8.11% (inactive) and 15% (inactive). For the compound `O=C(Cc1csc(Nc2ccc(OC(F)(F)F)cc2)n1)NCc1ccco1`, the inhibition is -4% (inactive). The value for `Brc1ccc(-c2nn[nH]n2)cc1` was -6.63% (inactive); that for `O=C(c1cc(Cl)cc(Cl)c1)N1CCC(=O)N(C(COCc2ccccc2)Cc2ccccc2)CC1` (stereo not drawn) was 44.6% (active); that for `CCOC(=O)c1sc(NC(=O)CSc2nnc(CNC(=O)c3ccc(Cl)cc3Cl)n2C)c(C(=O)OCC)c1C` was 5% (inactive) and -12% (inactive). The value for `Cc1cc(-c2nnc(NC(=O)Cc3ccccc3)o2)n(C)n1` was 14% (inactive); that for `CCc1ccc(S(=O)(=O)NCC(O)COc2ccc(OC)cc2)cc1` (stereo not drawn) was -7.77% (inactive); that for `Cc1cccc(N2CCN(C(=O)CCc3csc4nc(-c5ccccc5)cn34)CC2)c1` was -16% (inactive).

`c1cncc(-c2nnc3sc(-c4cc5ccccc5o4)nn23)c1`: the inhibition was -28% (inactive). The value for `O=C(Nc1ccc2c(c1)OCO2)c1ccc2nccnc2c1` was -19% (inactive); that for `CCSc1ccccc1C(=O)N1CCN(c2ccc(-c3ccccn3)nn2)CC1` was 161% (active). In the case of `O=C(NC(=S)Nc1ccccc1C(=O)O)c1ccc(-c2ccc(Br)cc2)o1` it was 3.73% (inactive). With `O=C(Cn1c(C2CC2)nc2c(cnn2-c2ccccc2)c1=O)Nc1cccc(Cl)c1`, the inhibition was 2% (inactive). In the case of `CSc1ccc(-c2ccccn2)nn1` it was 148% (active); in that of `COc1cc(NS(=O)(=O)CCc2ccccc2)ccc1N1CCCC1=O`, -16% (inactive). In the case of `CCOC(=O)c1c(NC(=O)CSc2nnc(Cc3csc(N)n3)n2C)sc(C)c1C`, the inhibition was -7% (inactive) and 53.5% (active). As to `Cc1cc(C)c2nc(N(CCn3cccn3)C(=O)c3cc4ccccc4o3)sc2c1`, the inhibition is -1% (inactive). In the case of `COCCN1CCCc2ccc(NS(=O)(=O)CCc3ccccc3)cc21` it was 34% (active). In the case of `Cn1nc2cc(Br)ccc2c1C(=O)N1CCc2ncncc2C1` it was 1% (inactive); in that of `Cc1nc2nc(COc3ccccc3)[nH]n2c(=O)c1C`, -10.1% (inactive); in that of `CS(=O)(=O)N1CCCCC1C(=O)Nc1nc(-c2ccccn2)cs1` (stereo not drawn), 79% (active). In the case of `COC(=O)C1CCN(C(=O)CCc2csc3nc(-c4ccc(OC)cc4)cn23)CC1` it was -11% (inactive). For `O=C(Nc1ccc(OC(F)(F)F)cc1)C(=O)Nc1ccccc1[N+](=O)[O-]`, the inhibition is 4% (inactive). As to `COc1ccc(-c2nnc(NC(=O)c3ccc(SC)cc3)o2)cc1`, the inhibition is -3% (inactive). In the case of `COCCN1CCCc2ccc(NC(=O)c3cccc(OC)c3)cc21`, the inhibition is 53% (inactive). In the case of `Cc1noc(CNC(=O)NCc2cccs2)n1` it was -6% (inactive); in that of `Cn1ccnc1SCC1CCN(C(=O)c2nc3ccccc3s2)CC1`, 39% (active).

`FC(F)Sc1ccc(-c2csc(Nc3ccccc3)n2)cc1`: the inhibition was -4% (inactive). In the case of `COc1ccc(OC)c(NC(=S)NCc2ccc3c(c2)cc(C)n3C)c1` it was 81.2% (active); in that of `Cc1ccc(NC2=NC(c3ccccc3)n3c(nc(C)cc3=O)N2)cc1` (stereo not drawn), -5.57% (inactive). The value for `O=C(CN1C(=O)COc2ccc(Cl)cc21)Nc1ccc(N2CCOCC2)cc1` was -6.86% (inactive); that for `COc1cc(/C=C2\Oc3cc(OCC(=O)O)ccc3C2=O)cc(OC)c1OC` was -2% (inactive). The value for `COc1ccc(NC(=O)Nc2ccc(N3CCOCC3)cc2)cc1` was -16% (inactive); that for `O=C(C[C@@H]1C/C=C/CC[C@H](Cc2ccc(F)cc2)C(=O)OC[C@@H](Cc2ccccc2)NC1=O)NCCO` was -9.28% (inactive); that for `C=C1Cn2c(nnc2-c2ccc(Br)cc2)S1` was 97% (active).

For the compound `CC(C)CC(COCc1ccc(Cl)cc1)N1CCN(C(=O)c2ccc(C(F)(F)F)cc2)CCC1=O` (stereo not drawn), the inhibition was -5.16% (inactive). In the case of `Cc1ccc(Nc2cc(C)nc3c(C)ccc([N+](=O)[O-])c23)cc1` it was 106% (active); in that of `CCCCc1ccc(Nc2c(C(=O)N3CCSCC3)cnc3nc(C)ccc23)cc1`, -6% (inactive); in that of `Cc1cc(SCC(=O)N2CCCc3ccccc32)n2ncc(-c3ccccc3)c2n1`, -7% (inactive). On to `Cc1cc(OC2CN(C(=O)C(C)(C)Oc3ccc(Cl)cc3)C2)cc(=O)n1C`, for which the inhibition is -5% (inactive).

Consider `CC(=O)Nc1cccc(C(C)=NNc2ccc(S(=O)(=O)Nc3ccccc3C(=O)O)cc2[N+](=O)[O-])c1`, for which the inhibition is 12% (inactive). In the case of `Cc1ccc(C(=O)NC(=S)NCc2cccnc2)cc1` it was 46.3% (active); in that of `CCOC(=O)c1ccc(NC(=O)CSc2nnc(-c3cccs3)n2-n2cccc2)cc1`, 0% (inactive); in that of `COc1ccc(OC)c(NC(=O)CSc2nccn2-c2cccc(C(F)(F)F)c2)c1`, 10% (inactive). In the case of `CCOC(=O)N1CCN(C(=O)Cn2nc(C(F)(F)F)n(C)c2=O)CC1` it was 2% (inactive). The value for `Cn1c(=O)c2nc(SCC(=O)Nc3ccc(F)c([N+](=O)[O-])c3)n(C)c2n(C)c1=O` was -5% (inactive); that for `O=S(=O)(Cc1ccccc1)NCC1CCN(c2cnccn2)CC1` was -1% (inactive); that for `Cc1cccc(CCNS(=O)(=O)c2ccc(S(=O)(=O)NC3CCCC3)cc2)c1` was -8.63% (inactive). As to `Brc1ccc(CSc2nnc3ccc(-c4ccccn4)nn23)cc1`, the inhibition is -17% (inactive).

As for `O=C(COc1ccc(Cl)cc1Cl)Nc1nnc(C2CCCO2)o1` (stereo not drawn), the inhibition is 63% (active). For `O=C(Nc1nc2c(s1)CN(Cc1ccccc1)CC2)c1cc(Cl)sc1Cl`, the inhibition was 23% (inactive). In the case of `CN(C)CCCN(C(=O)c1ccccc1)c1nc2c(F)cc(F)cc2s1` it was 5% (inactive). In the case of `O=C(CN1CC(=O)Oc2ccccc21)OCC(=O)c1ccc(Cl)c(Cl)c1` it was 93.6% (active); in that of `CC(=O)OCC1OC(Oc2ccc(C(=O)/C=C/c3ccccc3)cc2)C(OC(C)=O)C(OC(C)=O)C1OC(C)=O` (stereo not drawn), 5% (inactive).

The values above are taken from PubChem BioAssay AID1272365 (Small Molecule Screening Facility, UW Madison, 2020).
